Assay results as given in PubChem BioAssay (NCI).
About 79,000 compounds went through this panel and 15% of them were active in at least one assay; those are over-represented in the sample as a whole. Active and inactive are the calls of the source. Rule as the data show it: active = growth inhibition above about 70%; inactive = the rest.

Key:
[1] = NCI Yeast Anticancer Drug Screen. Data for the rad52 strain (AID 147);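 also: 0% = growth of vehicle-treated control cultures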; conditions: S. cerevisiae rad52 mutant growth inhibition, active compounds read high
In short: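 The repair-mutant yeast strain was incubated with compounds, then growth was read and inhibition derived relative to vehicle.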

[2] = NCI Yeast Anticancer Drug Screen. Data for the wt1 strain (AID 149);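 also: 0% = growth of vehicle-treated wt1 cultures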; conditions: S. cerevisiae wt1 strain (SPY 50644) growth inhibition, active compounds read high
In short: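 wt1 yeast, compound-treated; % growth inhibition vs vehicle control.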

[3] = NCI Yeast Anticancer Drug Screen. Data for the rad50EPP+ strain (AID 151);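 also: 0% = growth of vehicle-treated control cultures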; conditions: S. cerevisiae rad50 mutant strain, active compounds read high
In short: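 Vehicle-normalised growth inhibition; rad50EPP+ yeast strain, altered in DNA damage repair, compound-treated.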

[4] = NCI Yeast Anticancer Drug Screen. Data for the rad50 strain (AID 155);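 also: 0% = growth of vehicle-only cultures of the same strain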; conditions: S. cerevisiae rad50 strain growth inhibition, active compounds read high
In short: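 Genetically altered yeast (DNA repair pathway); compound treatment; growth inhibition vs vehicle ctrl.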

[5] = NCI Yeast Anticancer Drug Screen. Data for the mec2-1 strain (AID 157); conditions: S. cerevisiae mec2-1 strain, active compounds read high
In short: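 Mutant yeast (mec2-1) grown with compound; growth inhibition relative to vehicle control reported.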

[6] = NCI Yeast Anticancer Drug Screen. Data for the sgs1 mgt1 strain (AID 161);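 also: 0% = growth of cultures given vehicle only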; conditions: S. cerevisiae sgs1 mgt1 strain, active compounds read high
In short: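 Yeast cells carrying a defined DNA-repair defect were exposed to test compounds. Growth inhibition was measured relative to vehicle-treated controls.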

[7] = NCI Yeast Anticancer Drug Screen. Data for the CLN2oe strain (AID 163);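 also: 0% = growth of vehicle-only control cultures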; conditions: S. cerevisiae CLN2oe strain, active compounds read high
In short: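 Compounds are applied to yeast harbouring a defined cell-cycle control change; reduced growth compared with vehicle-treated controls gives the value.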

[8] = NCI Yeast Anticancer Drug Screen. Data for the cln2 rad14 strain (AID 165);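 also: 0% = growth equal to vehicle treated cultures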; conditions: S. cerevisiae cln2 rad14 strain, active compounds read high
In short: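 Readout is yeast growth inhibition versus vehicle-treated controls, using a strain with cln2 and rad14 alterations exposed to compound.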

[9] = NCI Yeast Anticancer Drug Screen. Data for the bub3 strain (AID 167); conditions: S. cerevisiae bub3 mutant strain, active compounds read high
In short: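 Yeast carrying a defined mutation is treated with each compound, and growth is compared with that of vehicle-exposed cells to give inhibition.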

[10] = NCI Yeast Anticancer Drug Screen. Data for the wt2 strain (AID 169);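 also: 0% = growth of vehicle-treated yeast cultures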; conditions: S. cerevisiae wt2 strain growth inhibition, active compounds read high
In short: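 Against vehicle-treated controls, the growth of yeast exposed to each compound was compared, and the inhibition was recorded.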

[11] = NCI Yeast Anticancer Drug Screen. Data for the mlh1 strain (AID 171);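 also: 0% = growth of vehicle-treated control cultures of the same strain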; conditions: S. cerevisiae mlh1 strain growth inhibition, active compounds read high
In short: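 Measured: yeast growth. Reference: vehicle-treated controls. Organism: strain with a defined alteration affecting DNA damage repair or cell cycle control, treated with compound.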

[12] = NCI Yeast Anticancer Drug Screen. Data for the sgs1 strain (AID 173);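 also: 0% = growth of vehicle-only control cultures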; conditions: S. cerevisiae sgs1 mutant, active compounds read high
In short: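 Each compound was added to cultures of the altered yeast strain. Growth was recorded, and inhibition was derived by comparison with vehicle controls.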

[13] = NCI Yeast Anticancer Drug Screen. Data for the mlh1 rad18 strain (AID 175); conditions: S. cerevisiae mlh1 rad18 strain growth inhibition, active compounds read high
In short: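 Genetically defined yeast (DNA repair-deficient) exposed to compounds; growth inhibition determined relative to vehicle.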

[14] = NCI Yeast Anticancer Drug Screen. Data for the rad18 strain (AID 177); conditions: S. cerevisiae rad18 mutant growth inhibition, active compounds read high
In short: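 Vehicle-treated cultures served as the baseline for scoring compound-induced growth inhibition in DNA-repair-mutant yeast.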

[15] = NCI Yeast Anticancer Drug Screen. Data for the mgt1 strain (AID 153); conditions: S. cerevisiae mgt1 mutant growth inhibition, active compounds read high
In short: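 Vehicle-normalized growth inhibition is determined in mgt1 yeast, a strain selected for a defined alteration in DNA repair or cell cycle control.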

[16] = NCI Yeast Anticancer Drug Screen. Data for the rad14 strain (AID 159);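 also: 0% = growth of vehicle-treated control cultures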; conditions: S. cerevisiae rad14 strain growth inhibition, active compounds read high
In short: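 Test compounds were applied to a repair-deficient yeast strain. Its growth was then compared with that of cultures given vehicle alone, and inhibition was expressed relative to those controls.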

[17] = at 5.0 µM (retest, dose inferred, filed as 0.5)
[18] = at 50.0 µM (retest, dose inferred, filed as 5.0)

Measured: growth inhibition

CCC(NC(C)c1ccccc1)C(=O)c1ccc(OCc2ccccc2)c(OCc2ccccc2)c1 (stereo not drawn)
active: [5]; [18] 97% | [13]; [18] 96%
inactive: [1]; at 1.2 µM 0% | [1]; at 3.7 µM 7% | [1]; at 11.0 µM 0% | [1]; at 33.0 µM 6% | [1]; at 100.0 µM -18% | [2]; at 1.2 µM 22% | [2]; at 3.7 µM 18% | [2]; at 11.0 µM 6% | [2]; at 33.0 µM 2% | [2]; at 100.0 µM -15% | [3]; at 1.2 µM 8% | [3]; at 3.7 µM 7% | [3]; at 11.0 µM 10% | [3]; at 33.0 µM 24% | [3]; at 100.0 µM 43% | [4]; at 1.2 µM -8% | [4]; at 3.7 µM 9% | [4]; [17] 11% | [4]; at 11.0 µM 22% | [4]; at 33.0 µM 14% | [4]; [18] 38% | [4]; at 50.0 µM -12.7% | [4]; at 100.0 µM 1% | [5]; at 1.2 µM 39% | [5]; at 3.7 µM 23% | [5]; [17] 9% | [5]; at 11.0 µM 35% | [5]; at 33.0 µM 31% | [5]; at 50.0 µM 15.3% | [5]; at 100.0 µM 30% | [6]; [17] -21% | [6]; [18] 15% | [6]; at 50.0 µM 28.2% | [7]; at 1.2 µM -4% | [7]; at 3.7 µM -3% | [7]; at 11.0 µM -14% | [7]; at 33.0 µM -16% | [7]; at 100.0 µM -29% | [8]; [17] -9% | [8]; [18] 30% | [8]; at 50.0 µM 0.35% | [9]; at 1.2 µM -47% | [9]; at 3.7 µM -38% | [9]; [17] -7% | [9]; at 11.0 µM -48% | [9]; at 33.0 µM -67% | [9]; [18] 1% | [9]; at 50.0 µM 22.8% | [9]; at 100.0 µM -81% | [10]; at 1.2 µM -12% | [10]; at 3.7 µM -12% | [10]; at 11.0 µM -13% | [10]; at 33.0 µM -7% | [10]; at 100.0 µM -6% | [11]; at 1.2 µM 5% | [11]; at 3.7 µM -6% | [11]; at 11.0 µM 3% | [11]; at 33.0 µM 0% | [11]; at 100.0 µM -3% | [12]; at 1.2 µM 8% | [12]; at 3.7 µM 18% | [12]; at 11.0 µM 11% | [12]; at 33.0 µM 42% | [12]; at 100.0 µM 19% | [13]; [17] 14% | [13]; at 50.0 µM -4.9% | [14]; at 1.2 µM -13% | [14]; at 3.7 µM -4% | [14]; at 11.0 µM -26% | [14]; at 33.0 µM -27% | [14]; at 100.0 µM -30%

N#C/C(=C1C=C(Br)/C(=N\O)C=C\1Cl)c1cccc2ccccc12
active: [1]; at 11.0 µM 94% | [1]; at 33.0 µM 93% | [1]; at 100.0 µM 95% | [2]; at 11.0 µM 84% | [2]; at 33.0 µM 86% | [2]; at 100.0 µM 96% | [15]; at 11.0 µM 79% | [15]; at 33.0 µM 85% | [15]; at 100.0 µM 97% | [4]; [17] 99% | [4]; at 11.0 µM 91% | [4]; at 33.0 µM 87% | [4]; [18] 98% | [4]; at 50.0 µM 89.2% | [4]; at 100.0 µM 94% | [5]; [17] 100% | [5]; at 11.0 µM 89% | [5]; at 33.0 µM 91% | [5]; [18] 98% | [5]; at 50.0 µM 90.7% | [5]; at 100.0 µM 94% | [16]; at 33.0 µM 70% | [16]; at 100.0 µM 96% | [6]; [18] 96% | [7]; at 33.0 µM 86% | [7]; at 100.0 µM 93% | [8]; [18] 95% | [9]; at 11.0 µM 94% | [9]; at 33.0 µM 93% | [9]; [18] 93% | [9]; at 100.0 µM 95% | [10]; at 11.0 µM 87% | [10]; at 33.0 µM 90% | [10]; at 100.0 µM 97% | [11]; at 33.0 µM 79% | [11]; at 100.0 µM 94% | [12]; at 11.0 µM 82% | [12]; at 33.0 µM 92% | [12]; at 100.0 µM 95% | [13]; [17] 100% | [13]; [18] 98% | [13]; at 50.0 µM 89.3% | [14]; at 11.0 µM 91% | [14]; at 33.0 µM 89% | [14]; at 100.0 µM 95%
inactive: [1]; at 1.2 µM 15% | [1]; at 3.7 µM 16% | [2]; at 1.2 µM -1% | [2]; at 3.7 µM 4% | [15]; at 1.2 µM 11% | [15]; at 3.7 µM 4% | [4]; at 1.2 µM 28% | [4]; at 3.7 µM 44% | [5]; at 1.2 µM 2% | [5]; at 3.7 µM 18% | [16]; at 1.2 µM -14% | [16]; at 3.7 µM -10% | [16]; at 11.0 µM 55% | [6]; [17] 5% | [7]; at 1.2 µM -15% | [7]; at 3.7 µM 27% | [7]; at 11.0 µM 63% | [8]; [17] 25% | [9]; at 1.2 µM 33% | [9]; at 3.7 µM 49% | [9]; [17] 59% | [10]; at 1.2 µM 0% | [10]; at 3.7 µM 7% | [11]; at 1.2 µM -37% | [11]; at 3.7 µM -11% | [11]; at 11.0 µM 58% | [12]; at 1.2 µM 15% | [12]; at 3.7 µM 18% | [14]; at 1.2 µM 0% | [14]; at 3.7 µM 12%
